Source: PubChem BioAssay AID2320 (National Center for Advancing Translational Sciences (NCATS), 2010)
Inconclusive results are not listed. Active and inactive are the calls of the source. Calls follow the shape of the full dose curve.

Test: A qHTS for Small Molecule Inhibitors of Shiga Toxin (Confirmatory); also: nearly all actives have a fitted effect of over 75% in size; as to activity, positive = inhibition of toxin: 0% is about no effect
Settings: Cell-based Shiga toxin protection reporter assay; series mostly up to 38.3 µM; activity, positive = inhibition of toxin: at the top concentration
Potency is read from the fitted curve at half-maximal effect.

Structure (SMILES) | activity, positive = inhibition of toxin | Potency
COc1ccccc1N(CCC#N)C(=O)CSc1nc(-c2ccccc2)cn1N | 28.7% (inactive) | 
COc1ccccc1NC(=O)CSc1nnc(-c2ccco2)n1Cc1ccco1 | 2.84% (inactive) | 
Cc1ccc(N/C(C(Cl)=C(Cl)Cl)=C(/Cl)[N+](=O)[O-])c(C)c1 | -15.4% (inactive) | 
C/C1=C\[C@@H](O)C(C(C)C)C(OC(=O)c2ccc(O)cc2)C/C(C)=C/CC1 (stereo partly drawn) |  | 17.9 µM (active)
C=CCn1c(=S)[nH]c2cc(-c3ccccc3)sc2c1=O |  | 0.0113 µM (active)
O=C(Cc1cccs1)Nc1nc(-c2ccc(F)c(F)c2)cs1 |  | 6.34 µM (active)
CC(=O)Nc1cccc(NC(=O)CSc2nc3ccccc3o2)c1 | -0.494% (inactive) | 
CCN(CC)CC(=O)Nc1ccc(-c2nc3cc(NC(=O)CN(CC)CC)ccc3o2)cc1 | 46.8% (inactive) | 
Cn1c(=O)c2ncn(CC(=O)NCCOc3ccccc3)c2n(C)c1=O | -16.7% (inactive) | 
Cc1cc(OCC(=O)NCc2ccccn2)cc(C)c1Br | -1.75% (inactive) | 
O=C1ON=C(c2ccccc2)/C1=C/c1ccc(OS(=O)(=O)c2ccccc2)cc1 |  | 7.11 µM (active)
COc1ccccc1NC(=O)CSc1nnc(CC(=O)Nc2ccccc2F)n1C | -1.04% (inactive) | 
O=C(O)c1ccn(Cn2cnc3ccccc32)n1 | -19.1% (inactive) | 
Cc1cccc(C(=O)Nc2nnc(SCC(=O)NC3CC3)s2)c1 |  | 4.49 µM (active)
Fc1ccccc1N=C1Nc2cccc3cccc1c23 | 35% (inactive) | 
COc1cccc(OC)c1OCCCOc1ccc(C)cc1Br | 28.7% (inactive) | 
Cc1ccc(C(=O)CSc2nnnn2C(C)C)c(C)c1 |  | 0.449 µM (active)
NC(=O)[C@@H]1CCCN1C(=O)c1ccc2nc(Cc3cccc(Cl)c3)oc2c1 | -4.22% (inactive) | 
COc1cccc(C(=O)NNC(=O)C2CC(C)=C(C)CC2C(=O)O)c1 (stereo not drawn) | -47.7% (inactive) | 

Structure (SMILES) | activity, positive = inhibition of toxin | Potency
CC(=O)N/C(=C\c1ccccc1)C(=O)Nc1ccccc1C |  | 0.0798 µM (active)
CCc1nc2ccccc2c(=O)n1NCCc1ccccc1 | 30.6% (inactive) | 
COc1ccccc1C(=O)CSc1nccn1C |  | 28.3 µM (active)
COc1ccc(C2C(C#N)=C(C)NC3=C2C(=O)CC(C)(C)C3)c(OC)c1 (stereo not drawn) | -20.4% (inactive) | 
Cc1cc(C(=O)COC(=O)C2CC2)c(C)n1-c1ccc(F)cc1 |  | 4 µM (active)
Cc1cccc(C(=O)NC(NCCc2ccccc2)C(Cl)(Cl)Cl)c1 (stereo not drawn) | 24.6% (inactive) | 
CCn1c(SCC(=O)NCc2ccco2)nc2c1c(=O)n(C)c(=O)n2C | 73.1% (inactive) | 
Cc1cc(C)c2nc(-c3ccccn3)cc(C(=O)NCc3ccco3)c2c1 |  | 15.9 µM (active)
O=C(Nc1ccc(/C=C/c2nc3ccccc3o2)cc1)c1ccc(F)cc1 |  | 3.18 µM (active)
CC(=O)c1cccc(N2C(=O)C3C4CCC(C4=C(C)C)C3C2=O)c1 (stereo not drawn) | -18.1% (inactive) | 
CCCc1nc2ccccc2c(=O)n1NC(=O)c1c(O)c2ccccc2[nH]c1=O |  | 14.2 µM (active)
CC1CC(C)CN(C(=O)C(NS(=O)(=O)c2ccc(Br)s2)c2ccccc2)C1 (stereo not drawn) |  | 2.25 µM (active)
COc1ccc2[nH]c(-c3ccccc3)cc(=O)c2c1 |  | 0.0711 µM (active)
O=C(NCC1CCCO1)Nc1ccc2c(c1)OCO2 (stereo not drawn) |  | 22.5 µM (active)
CCCc1cc(=O)oc2cc(C)cc(OCC(=O)NCc3ccccn3)c12 | -31.3% (inactive) | 
O=C(NCC(=O)N1CCCC(C(F)(F)F)C1)c1ccc(Oc2ccccc2)cc1 (stereo not drawn) | 11.5% (inactive) | 
Cc1ccc(-c2csc(NC(=O)c3ccc(C)o3)n2)cc1 |  | 0.0318 µM (active)
Cc1ccc(NC(=O)c2cc(S(=O)(=O)N3CCCCC3)ccc2N2CCOCC2)cc1F |  | 0.04 µM (active)
Cc1c(C(=O)Nc2nc3ccccc3[nH]2)oc2ccc(Br)cc12 |  | 11.3 µM (active)
